This is an account of results in PubChem BioAssay (NCI).

Assay [1] can be described thus: NCI Yeast Anticancer Drug Screen. Data for the rad50 strain (AID 155).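 Further: 0% = growth of vehicle-only cultures of the same strain.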 Particulars: S. cerevisiae rad50 strain growth inhibition; at 50.0 µM; active compounds read high. In a few lines: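 Yeast carrying a defined DNA repair defect were exposed to test compounds, and growth was compared with vehicle-treated controls to give percent inhibition.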
Assay [2] is described as follows: NCI Yeast Anticancer Drug Screen. Data for the mec2-1 strain (AID 157). The note with it: S. cerevisiae mec2-1 strain, at 50.0 µM, active compounds read high. In a few lines:
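Mutant yeast (mec2-1) grown with compound; growth inhibition relative to vehicle control reported.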

Assay [3] is described as follows: NCI Yeast Anticancer Drug Screen. Data for the sgs1 mgt1 strain (AID 161).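 Further: 0% = growth of cultures given vehicle only.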 The note with it: S. cerevisiae sgs1 mgt1 strain, at 50.0 µM, active compounds read high. The method, boiled down:
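This yeast growth screen uses a strain with defined DNA-repair lesions; compound-treated growth is compared with vehicle-treated growth.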

The nature of assay [4]: NCI Yeast Anticancer Drug Screen. Data for the cln2 rad14 strain (AID 165).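 Further: 0% = growth equal to vehicle treated cultures.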 Particulars: S. cerevisiae cln2 rad14 strain, at 50.0 µM, active compounds read high. The method, boiled down:
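Readout is yeast growth inhibition versus vehicle-treated controls, using a strain with cln2 and rad14 alterations exposed to compound.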

The nature of assay [5]: NCI Yeast Anticancer Drug Screen. Data for the bub3 strain (AID 167). Particulars: S. cerevisiae bub3 mutant strain, at 50.0 µM, active compounds read high. The method, boiled down:
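Compounds were applied to a genetically altered yeast strain carrying a cell-cycle control defect. Growth inhibition was scored against vehicle-treated controls.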

Assay [6] in a line: NCI Yeast Anticancer Drug Screen. Data for the mlh1 rad18 strain (AID 175). Particulars: S. cerevisiae mlh1 rad18 strain growth inhibition; at 50.0 µM; active compounds read high. The method, boiled down:
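Genetically defined yeast (DNA repair-deficient) exposed to compounds; growth inhibition determined relative to vehicle.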

The structures appear in SMILES notation. The panel holds about 79,000 compounds, 15% with a hit somewhere; the sample as a whole holds those more often. A number with no mark means an inactive call. Activity calls are given as the source filed them. No stated cut-off is given here; in the data, active means growth inhibition above about 70%; inactive means the rest.

On to `C#CC(O)C(CC)CCCC` (stereo unspecified), for which the growth inhibition was -11.1% in assay [1]; -46.5% in assay [2]; -14.7% in assay [3]; -10.4% in assay [4]; -12.8% in assay [5]; 13.8% in assay [6].
`CO/C(N)=C(\C#N)N=Cc1ccco1`: the growth inhibition is -21.4% in assay [1]; -22.4% in assay [2]; -4.65% in assay [3]; 11.8% in assay [4]; -4.55% in assay [5]; 9.3% in assay [6].
Take `COc1ccccc1C1(CBr)OCCO1`: the growth inhibition was -6.15% in assay [1]; -7.7% in assay [2]; 6.55% in assay [3]; -5.4% in assay [4]; -3.85% in assay [5]; 9.4% in assay [6].
For `O=C([O-])c1ccc2c(c1)-c1nc-2nc2[n-]c(nc3nc(nc4[n-]c(n1)c1ccc(C(=O)[O-])cc41)-c1ccc(C(=O)[O-])cc1-3)c1ccc(C(=O)[O-])cc21.[Gd+3].[K+]`, the growth inhibition in assay [1] is -12.8%; in assay [2], -11.1%; in assay [3], -11.8%; in assay [4], 23.6%; in assay [5], 18%; in assay [6], -12.1%.
`C/C(=N/NC(N)=O)c1ccc(C)o1`: the growth inhibition is 1.85% in assay [1]; -3.55% in assay [2]; -4.4% in assay [3]; -0.75% in assay [4]; 1.55% in assay [5]; 0.35% in assay [6].
In the case of `CC(=O)C(C(=O)C(=O)Nc1cc(Cl)c(Cl)cc1Cl)c1csc(N)n1` (stereo unspecified), the growth inhibition in assay [1] is -14.7%; in assay [2], -9.2%; in assay [3], -1.85%; in assay [4], 7%; in assay [5], -2.5%; in assay [6] it was -10.6%.
Turning to `NC(=O)N1CCCCN1C(N)=O`, the growth inhibition in assay [1] is 9.9%; in assay [2] it was -7.95%; in assay [3], -1.6%; in assay [4], -55%; in assay [5] it was 6.75%; in assay [6], -4.65%.
For `CC1=C(C[Si](C)(C)C)CC(CO[Si](C)(C)C(C)(C)C)C2C(=O)N(C(=O)c3ccccc3)C(Cc3ccccc3)C12` (stereo unspecified), the growth inhibition was 21.6% in assay [1]; 5.7% in assay [2]; 2.05% in assay [3]; -4.25% in assay [4]; -3.95% in assay [5]; 23.4% in assay [6].
On to `O=c1[nH]ncc2ccccc12`, for which the growth inhibition in assay [1] was -3.1%; in assay [2], -16.2%; in assay [3], -3.95%; in assay [4], -53.5%; in assay [5], -4.75%; in assay [6] it was -2.45%.
As to `Oc1ccc(O)c(-c2ccccc2)c1`, the growth inhibition in assay [1] was 61.5%; in assay [2], 36.2%; in assay [3] it was 53.2%; in assay [4] it was 51%; in assay [5] it was 33.6%; in assay [6] it was 44%.
In the case of `CN=C(NC#N)NCc1ccccc1`, the growth inhibition in assay [1] was 7.05%; in assay [2], 7.35%; in assay [3], -2.6%; in assay [4], 10.1%; in assay [5] it was 20.8%; in assay [6] it was 8.45%.
Consider `OCCCc1ccccc1`, for which the growth inhibition in assay [1] was -0.1%; in assay [2], -1.65%; in assay [3], -2.55%; in assay [4], -13.2%; in assay [5] it was 3.25%; in assay [6], -3.7%.
Turning to `Cc1c(C)c2cc(Br)ccc2[nH]c1=O`, the growth inhibition in assay [1] was 18.9%; in assay [2], -6.2%; in assay [3], -10.2%; in assay [4] it was 6.45%; in assay [5], 6.7%; in assay [6], 2.45%.
Regarding `COc1ccc2c(c1)CC1c3[nH]c4ccccc4c3CCN1C2` (stereo unspecified), the growth inhibition in assay [1] was 52.7%; in assay [2], 35.5%; in assay [3] it was 52.9%; in assay [4], 32.5%; in assay [5] it was 19.1%; in assay [6], 79% (active).
For the compound `NC(=O)Nc1cccc(C(=O)O)c1C(=O)O`, the growth inhibition in assay [1] is -29.4%; in assay [2], -13.2%; in assay [3] it was -18.1%; in assay [4] it was -33.6%; in assay [5], -13.1%; in assay [6], -28.4%.
For the compound `CC1=C(Br)C(=O)C(C(C)C)=CC1=O`, the growth inhibition in assay [1] is -38.2%; in assay [2] it was -20.6%; in assay [3], -6.75%; in assay [4] it was -4.9%; in assay [5], 3.5%; in assay [6], 0.9%.
Take `O=C(NC(=O)c1ccc(F)c(Cl)c1)NC1CC1`: the growth inhibition in assay [1] was 6.3%; in assay [2], -1.15%; in assay [3] it was 12%; in assay [4] it was 14.2%; in assay [5], 9.25%; in assay [6], 5.3%.
On to `O=C(NCN1CCOCC1)Nc1ccccc1`, for which the growth inhibition is 8% in assay [1]; 0.6% in assay [2]; -1.65% in assay [3]; -24.2% in assay [4]; -6.55% in assay [5]; 2.05% in assay [6].
In the case of `C1=C(C2=CCCCC2)CCCC1`, the growth inhibition in assay [1] was -1.35%; in assay [2], 6%; in assay [3], -4.35%; in assay [4], -42.9%; in assay [5] it was 4.8%; in assay [6], 4.15%.
For `O=C(O)CCc1coc2ccc(O)cc12`, the growth inhibition is -0.45% in assay [1]; 10.1% in assay [2]; 8.4% in assay [3]; -20.6% in assay [4]; -6.1% in assay [5]; 14.2% in assay [6].
As for `Cc1cc(OCc2ccc3ccccc3c2)ccc1Nc1cc(=O)[nH]c(=O)[nH]1`, the growth inhibition in assay [1] is 3.65%; in assay [2], 33.6%; in assay [3], 18.6%; in assay [4], -4.55%; in assay [5], 33.6%; in assay [6], 24.4%.
